“And” between values parts separate entries of the source, which are not always exact repeats. Identical values can stand only once. Out of some 16,000 compounds screened, about 2,600 (16%) were called active. Roughly 20% stayed inconclusive and do not appear here. Calls come from the whole dose curve; as a rule, active = well fitted curve in the direction sought with a large enough effect; inconclusive = small, poorly fitted or top-dose-only effect, or effect the other way; inactive = no such curve, though single readings can be large or run the other way. Only a sample is shown.
What follows are molecules tested against Cytochrome P450 2D6 (Homo sapiens) (UniProt P10635) (assay: Cytochrome panel assay with activity outcomes). Settings: recombinant CYP, pro-luciferin dealkylation, luminescence, p450-cyp2d6; series mostly up to 57.1 µM.
% is set by controls: 0 for no effect and ±100 for the full control effect.

Chain of Cytochrome P450 2D6 (Homo sapiens) (P10635 whole entry, looked up): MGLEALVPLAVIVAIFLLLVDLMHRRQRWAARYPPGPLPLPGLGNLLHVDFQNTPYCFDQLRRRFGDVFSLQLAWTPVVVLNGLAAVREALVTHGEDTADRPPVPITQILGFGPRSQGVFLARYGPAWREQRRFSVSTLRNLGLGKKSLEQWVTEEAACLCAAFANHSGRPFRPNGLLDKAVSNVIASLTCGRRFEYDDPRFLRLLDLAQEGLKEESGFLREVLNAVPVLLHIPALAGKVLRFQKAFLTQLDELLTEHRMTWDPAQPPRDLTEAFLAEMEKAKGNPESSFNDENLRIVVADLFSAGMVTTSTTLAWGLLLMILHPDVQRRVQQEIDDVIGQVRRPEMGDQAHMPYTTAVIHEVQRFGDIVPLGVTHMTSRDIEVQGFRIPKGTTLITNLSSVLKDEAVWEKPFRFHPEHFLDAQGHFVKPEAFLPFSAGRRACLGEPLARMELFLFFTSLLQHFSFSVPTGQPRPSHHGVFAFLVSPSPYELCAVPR

SMILES | AC50 | activity, negative = inhibition
COC(=O)N1CCC2(CCN(Cc3ccccc3OC)CC2)CC1 | 2 µM (active) | –
CCOC(=O)N1CCN(C(=O)CCn2nc(-c3ccccc3)ccc2=O)CC1 | inactive | –
O=S(=O)(c1ccccc1)N1CCC2(CCCN(c3cccc(-c4ccccc4)c3)C2)CC1 | inactive | –
CCc1cc2c(nc1CC)CCN(CC/C(C)=N/O[C@@H](C)c1cc(-c3c(C)cc(C)cc3C)no1)C2 | – | -13.3% [at 11.4 µM] (inactive)
CC(=O)OCc1nc2ccccc2s1 | inactive | –
CN1CCN(c2ncnc3ccc(-c4ccc5c(c4)OCO5)cc23)CC1 | 0.251 µM (active) | –
C[C@@H]1O[C@@H](O)[C@@H](O)[C@H](O)[C@H]1O | – | -0.841% [at 11.4 µM] (inactive)
c1cc(NNc2cccc(-c3nn[nH]n3)c2)cc(-c2nn[nH]n2)c1 | – | 16.4% [at 11.4 µM] (inactive)
O=c1cnc2cncnc2n1Cc1ccccc1 | inactive | –
O=C(c1cccc(F)c1)N1CCC2(CCN(Cc3nccs3)CC2)CC1 | inactive | –
O=S(=O)(N/N=C/c1ccc2c(c1)OCCO2)c1ccc(Cl)cc1 | inactive | –
COc1ccccc1CNc1ncncc1-c1ccc2c(c1)OCO2 | 2.51 µM (active) | –
O=C(CCCCCn1c(=O)[nH]c2ccsc2c1=O)NCc1ccc2c(c1)OCO2 | 17.8 µM (active) | –
N#Cc1c(-c2ccccc2)nc(-c2ccccc2)[nH]c1=O | inactive | –
Cc1cnn(-c2cc(N/N=C/c3ccccc3)ncn2)c1 | inactive | –
C/C(CCC(=O)OC[C@@H]1O[C@H](C#Cc2ccccc2)C=C[C@@H]1Oc1ccc(C)cc1)=N/OC[C@@H](C)[C@H](OCc1ccccc1)C(C)C | – | -14.2% [at 11.4 µM] (inactive)
CCCCCCCCCCCCCCSCC(=O)O | inactive | –
Cn1cccc1C(=O)N1CCC2(CCN(C(=O)Nc3cccc(F)c3)CC2)CC1 | inactive | –
Cc1cccc(NC(=O)C23CCC(C)(C2Br)C3(C)C)c1 (stereo not given) | inactive | –
C#CCCCO/N=C1/C[C@@H](O)[C@@H](O)[C@@H]2[C@@H]3C(=O)N(Cc4ccccc4)C(=O)[C@H]3CC[C@@H]12 | – | 19.7% [at 11.4 µM] (inactive)
Cc1ccc(NC(=O)CSCC(=O)Nc2ccc(N3CCOCC3)c(Cl)c2)cc1 | 14.1 µM (active) | –
O=C(Nc1nnc(-c2ccc(Cl)cc2)o1)Nc1ccccc1Cl | inactive | –
CC(C)CN1CCC2(CC1)CCN(S(=O)(=O)c1ccccc1)CC2 | 1 µM (active) | –
CC(C)CO/N=C1/C[C@@H](O)[C@@H](O)[C@@H]2[C@@H]3C(=O)N(Cc4ccc5c(c4)OCO5)C(=O)[C@H]3CC[C@H]12 | – | -12.3% [at 11.4 µM] (inactive)

SMILES | AC50 | activity, negative = inhibition
C/C(=C\c1ccco1)C1C(C#N)=C(N)Oc2n[nH]c(-c3ccccc3)c21 (stereo not given) | 31.6 µM (active) | –
CCSc1ncc(/C=N/Nc2ccc(F)cc2)n1C | 0.631 µM (active) | –
COC(=O)C/C=C\[C@@H](C)[C@@H](/C=N\O[C@@H](C)CN1CCCCc2nc(C)c(C)cc21)NS(=O)(=O)c1ccc(C)cc1 | – | 2.33% [at 11.4 µM] (inactive)
O=C(c1cc(C(F)(F)F)cc(C(F)(F)F)c1)N1CCC[C@@]2(CCN(Cc3ccncc3)C2)C1 | 5.01 µM (active) | –
COc1cccc(Cn2c(=O)c(-c3cccc(C#N)c3)nc3cnc(N4CCN(C)CC4)nc32)c1 | inactive | –
Cc1nc(NC(N)=S)sc1C(=O)Nc1ccccc1 | inactive | –
Cn1cccc1C(=O)N1CCC2(CC1)CCN(C(c1ccccc1)c1ccccc1)CC2 | inactive | –
Cc1ccc(C)c(CN2C(=O)C3CCCN3c3ccc(S(=O)(=O)N4CCOCC4)cc32)c1 (stereo not given) | inactive | –
O=C(Nc1ccccc1Cl)c1ccccc1Cl | inactive | –
CN1CCN(c2nc(-c3cccnc3)nc3ccccc23)CC1 | 10 µM (active) | –
N[C@@](CCc1ccccc1)(C(=O)O)c1ccccc1 | – | 0.379% [at 11.4 µM] (inactive)
OC[C@@H]1O[C@@H](O)[C@H](N=Cc2ccc3c(c2)OCO3)[C@@H](O)[C@@H]1O | – | 0.161% [at 11.4 µM] (inactive)
O=C(Nc1ccc2ccccc2c1)c1onc2c1CCCC2 | inactive | –
Cc1ccc(-c2csc(NC(=S)NC(=O)/C=C/c3ccco3)n2)cc1 | inactive | –
O=C(Cn1cccc1)NC1CCCCCC1 | inactive | –
Cc1ccc(-c2nnc(N(C)C(=O)c3cccnc3)s2)cc1 | inactive | –
CS(=O)(=O)N1CCC2(CC1)CN(C(=O)Nc1cccc(C#N)c1)C2 | inactive | –
O=C(O)/C=C\[C@H](O)c1ccc(Cl)cc1 | inactive | –
O=C(NC1CCCCC1)c1sc(=S)n2c1[nH]c(=O)c1ccccc12 | inactive | –
COc1ccc(OC)c(NC(=O)CSCc2cnn(-c3ccccc3)c2-n2cccc2)c1 | inactive | –
CCOC(=O)c1c(C)nc2c(c1-c1ccccc1)C(=O)CCC2 | inactive | –
COc1ccccc1CNCC(O)(c1ccc(Cl)cc1)c1ccc(Cl)cc1 | 0.316 µM (active) | –
O=S1(=O)CCN(c2ccccc2CC(c2c[nH]c3ccccc23)c2c[nH]c3ccccc23)CC1 | – | -18% [at 11.4 µM] (inactive)
CC(=O)NC(C)C(c1cccs1)N1CCN(c2ccccc2)CC1 (stereo not given) | inactive | –

SMILES | AC50 | activity, negative = inhibition
COc1cccc(-c2ccc3ncnc(NC4CCNCC4)c3c2)c1 | inactive | –
Cc1ccc(S(=O)(=O)N[C@H]2COC(=O)[C@@H](Cc3ccccc3)NC(=O)[C@@H](C)COC(=O)C/C=C\[C@@H]2C)cc1 | – | -0.453% [at 11.4 µM] (inactive) and -0.419% [at 11.4 µM] (inactive)
C[N+](C)(C)CCCSc1nc2ccccc2[nH]1 | – | 11.4% [at 11.4 µM] (inactive)
O=[N+]([O-])C(/C=C(\Cl)[N+](=O)[O-])=C1N(Cc2ccc(Cl)nc2)CCN1Cc1ccc(Cl)nc1 | 15.8 µM (active) | –
CCN1C(=O)[C@H]2[C@H]3[C@H](O)[C@H](O)C/C(=N/O[C@@H](C)c4cn([C@H]5COC[C@H]5O)nn4)[C@@H]3CC[C@@H]2C1=O | – | -1.04% [at 11.4 µM] (inactive)
COc1ccc(NC(=O)C2CCN(C(=O)c3cccs3)CC2)c(OC)c1 | inactive | –
O=C(c1cnccn1)N1CCC[C@@]2(CCN(c3ccccn3)C2)C1 | inactive | –
COc1cccc(-c2nccc(NCc3cnc(C)cn3)n2)c1 | inactive | –
CCN(CC)CCNC(=O)c1ccc(Cl)c(S(=O)(=O)Nc2ccccc2OC)c1 | inactive | –
O=C(c1ccc(Oc2ccc(C(F)(F)F)cn2)cc1)N1CCN(c2ccccc2)CC1 | inactive | –
Cc1cc(-c2cc(C)c(O)c(C(C)(C)C)c2)cc(C(C)(C)C)c1O | – | -4.06% [at 11.4 µM] (inactive)
CS[C@@H](CC(=O)O)C(=O)O | – | -10.1% [at 11.4 µM] (inactive)
CCc1c(C)nc(N)n2c(SCC(=O)Nc3ccccc3)nnc12 | 1.41 µM (active) | –
O=C(O)CP(=O)(O)O | inactive | –
C/C(=N\NC(=O)Cc1ccc(Cl)cc1)c1ccccn1 | inactive | –
Cc1cc(C)nc(NC(=O)CCCC(=O)O)c1 | inactive | –
CCCSc1nc(C)cc(C)c1C(N)=O | inactive | –
COc1c(/C=N/Nc2nc(N3CCCCC3)nc(N3CCCCC3)n2)cccc1[N+](=O)[O-] | inactive | –
S=c1nc[nH]c2c1ncn2Cc1ccco1 | – | 1.42% [at 11.4 µM] (inactive)
COC(=O)N1CCC2(CC1)CN(c1ccc(-c3ccccc3)cc1)C2 | inactive | –
O=C(NCC1CCCO1)C1CCC(=O)N1CCc1ccccc1 (stereo not given) | inactive | –
COc1ccc(CNc2ncncc2-c2cccc(NS(C)(=O)=O)c2)c(OC)c1 | 25.1 µM (active) | –
N#Cc1cccc(-c2nccc(NCc3cccnc3)n2)c1 | inactive | –
O=C1c2ccccc2C(=O)N1CC1CCCO1 (stereo not given) | inactive | –

SMILES | AC50 | activity, negative = inhibition
CCOC(=O)c1ccc(Cl)c(NC(=O)c2ccc(-c3ccccc3)cc2)c1 | inactive | –
COc1ccc(-n2c(C)n[nH]c2=O)cc1OC | inactive | –
CCOC(=O)c1nnn(-c2nc(OC)nc(N3CCCCC3)n2)c1-c1ccccc1 | 17.8 µM (active) | –
CC(C)CCN1C(=O)c2ccc(-c3nc4ccccc4c(=O)o3)cc2C1=O | inactive | –
OCCCSCCO | – | -3.94% [at 11.4 µM] (inactive)
Cc1ccc(-c2nn(-c3ccccc3)cc2CSC(=N)N)cc1 | 0.251 µM (active) | –
CCCc1cc2c(n1CCc1ccc(Cl)cc1)C(C)C1CN(C(=O)c3ccccc3)C(C)(C(=O)OC)C21 (stereo not given) | 5.01 µM (active) | –
Cc1ccc(C(=O)N2CCN(c3ccc(C(F)(F)F)cn3)CC2)cc1 | inactive | –
O=C(CSc1ccc(Cl)cc1)Nc1cccc(-c2nc3ncccc3o2)c1 | 8.91 µM (active) | –
CSc1nc(Cl)cc(N(CCO)CCO)n1 | inactive | –
CO[C@H]1COC(=O)C/C=C\[C@H](C)COC(=O)[C@@H](OCc2ccccc2)/C=C\[C@@H]1C | – | -13.9% [at 11.4 µM] (inactive)
COC(=O)c1nn(C23CC4CC(CC(C4)C2)C3)c2c1C(=O)N(c1ccc(F)cc1)C2=O | inactive | –
CN1CCc2cccc3c2[C@@H]1Cc1ccc(O)c(O)c1-3 | inactive | –
CCOc1cc(/C=C2\N=C(C)OC2=O)cc(Br)c1OCC(=O)OC | inactive | –
CC(=O)N1CCN(c2ccc(NC(=O)c3ccc(C)cc3)cc2)CC1 | inactive | –
CCN(CC)c1cc(C)c2cc(NC(=O)CNC(C)=O)ccc2n1 | inactive | –
CC(=O)c1cnc2cc(C)nn2c1C | inactive | –
CCOC(=O)C1=C(N)Oc2ccc(Br)cc2[C@@H]1[C@@H](C#N)C(=O)OCC | inactive | –
CC(C)C(=O)Nc1ccc(C(=O)NNC(=O)C(c2ccccc2)c2ccccc2)cc1 | inactive | –
NCCSCc1ccccc1Cl | 3.16 µM (active) | –
Nc1ccc(N2C(=O)c3ccccc3C2=O)c(Cl)c1 | inactive | –
CN(C)c1cc(-c2cccc(NS(C)(=O)=O)c2)ncn1 | inactive | –
O=C(c1cnccn1)N1CCC2(CC1)CCN(C(c1ccccc1)c1ccccc1)CC2 | 3.98 µM (active) | –

Reference: PubChem BioAssay AID1851 (National Center for Advancing Translational Sciences (NCATS), 2009)
